The campaign covered roughly 59,000 compounds. Fewer than 10 were called active. A selection follows. A number with no mark means an inactive call. The rule behind the calls is not given here.
Assay: qHTS Assay for Spectroscopic Profiling in A647 Spectral Region
Conditions: Compound fluorescence, A647 channel (570/671 nm), Tris buffer; active compounds read high
Source text: NIH Molecular Libraries Screening Centers Network [MLSCN] NIH Chemical Genomics Center [NCGC] […] Occasionally, the artifactual effect may originate from the compounds own spectral or other biophysical properties which generally tend to track its assay concentration. Pre-screening/profiling the library with respect to the compounds spectral properties should help one exclude false positives early on. While the most informative fluorescent profiling data set is obtained by performing a full excitation and emission scan of each well by using a monochromator-based plate reader, such an approach is practical only on a very limited scale as scanning each well requires long time. An alternative approach, applied here, is to perform plate reader scans using selected excitation and emission wavelength pairs to generate a multidimensional relational database that correlates compound concentration and the respective relative fluorescence intensity at a given wavelength set. A standard curve of Alexa 647 (A647) present on each plate as six-point concentration series, was used to compute a normalized fluorescence response, termed dye-equivalent concentration, for each compound at each concentration.
NCGC Assay Protocol Summary: Buffer: 100 mM Tris buffer, pH 8.0 Dye standard plate: The wells in columns 1 through 4 of a Kalypsys polypropylene 1536-well compound plate were filled with standard solutions of fluorophore corresponding to the spectral region of interest. Solutions of A647 were placed in the following wells: AC1, AD1: 3 mM, AC2, AD2: 300 uM, AC3, AD3: 30 uM, AC4, AD4: zero (DMSO), AE1, AF1: 3 uM, AE2, AF2: 900 nM, AE3, AF3: 300 nM, AE4, AF4: zero (DMSO). Assay Steps: Six uL of buffer were dispensed to 1536-well Greiner black plates. Compounds and dye standards (23 nL) were transferred via Kalypsys PinTool. The plates were incubated for 15 min at room temperature, and then read on ViewLux (Perkin-Elmer) High-throughput CCD imager using 570 nm and 671 nm excitation and emission filter set. Keywords: NIH Roadmap, MLSCN, MLI, MLSMR, qHTS, NCGC, A647, A-647, Fluorescent Profiling.

With CC(=O)/C(=N\N=C(N)N)c1ccccc1 as the compound, how does the max dye-equivalent concentration read?
Its max dye-equivalent concentration is 1 nM.

For Clc1ccc(Cc2nn3c(-c4ccncc4)nnc3s2)cc1, which max dye-equivalent concentration is on record?
Its max dye-equivalent concentration is 4 nM.

With CCc1cc(Br)ccc1NC(=O)C1CCCO1 (stereo not given) as the compound, how does the max dye-equivalent concentration read?
Its max dye-equivalent concentration is 19 nM.

Which max dye-equivalent concentration does the source give for CCCS(=O)(=O)Nc1c(C(=O)O)[nH]c2ccccc12 here?
The max dye-equivalent concentration was 1 nM.

With CCCCSc1nnc(-c2ccc(C)cc2)o1 as the compound, how does the max dye-equivalent concentration read?
The max dye-equivalent concentration was 5.1 nM.

Which max dye-equivalent concentration does the source give for CCOC(=O)c1oc2ccccc2c1NC(=O)c1cccs1 here?
Its max dye-equivalent concentration is 5.6 nM.

With CCCS(=O)(=O)N1CCCC(C(=O)N2CCN(c3ccccc3)CC2)C1 (stereo not given) as the compound, how does the max dye-equivalent concentration read?
The max dye-equivalent concentration was 1 nM.

Which max dye-equivalent concentration does the source give for COc1ccc(CN2CN(C(C)C)CSC2=S)cc1 here?
Its max dye-equivalent concentration is 1 nM.

Which max dye-equivalent concentration does the source give for COc1ccc(-c2cc3n(n2)CCc2nc4ccccc4n2-3)cc1 here?
The max dye-equivalent concentration was 1 nM.

With O=C1c2oc3ccc(Br)cc3c(=O)c2C(c2cccc(F)c2)N1CCO (stereo not given) as the compound, how does the max dye-equivalent concentration read?
The max dye-equivalent concentration was 3.9 nM.

For Cc1cc(N2CCCCC2)nc2ccc(Cc3ccc4nc(N5CCCCC5)cc(C)c4c3)cc12, which max dye-equivalent concentration is on record?
The max dye-equivalent concentration was 3.4 nM.

With O=C(NC1CC2CCCC(C1)N2C(=O)N1CCCCC1)C1CCCCC1 (stereo not given) as the compound, how does the max dye-equivalent concentration read?
The max dye-equivalent concentration was 31 nM.

With CCCCOc1ccccc1/C=c1/sc2nc(-c3oc4ccccc4c3C)nn2c1=O as the compound, how does the max dye-equivalent concentration read?
Its max dye-equivalent concentration is 22 nM.

With COc1ccccc1N1CCN(C(=O)Cn2nnc(-c3cccs3)n2)CC1 as the compound, how does the max dye-equivalent concentration read?
The max dye-equivalent concentration was 1 nM.

For COc1ccccc1CNc1ncnc2ccc(-c3ccc4c(c3)OCO4)cc12, which max dye-equivalent concentration is on record?
The max dye-equivalent concentration was 31 nM.

With Cn1c(NC(=O)c2ccco2)c(-c2ccccc2Cl)c(=O)c2ccccc21 as the compound, how does the max dye-equivalent concentration read?
Its max dye-equivalent concentration is 1 nM.

For NC(=S)c1ccc(C(N)=S)o1, which max dye-equivalent concentration is on record?
Its max dye-equivalent concentration is 5.7 nM.

Which max dye-equivalent concentration does the source give for c1ccc(-c2nnc3n2NC(c2ccc4c(c2)OCO4)S3)cc1 (stereo not given) here?
The max dye-equivalent concentration was 12 nM.

Which max dye-equivalent concentration does the source give for O=C(CCc1ccccc1)Nc1ccc(NC(=O)C2CC2)nc1 here?
The max dye-equivalent concentration was 45 nM.

Which max dye-equivalent concentration does the source give for COC(=O)c1ccc(NCC(=O)c2ccccc2)cc1 here?
The max dye-equivalent concentration was 1.7 nM.

From PubChem BioAssay AID592 (National Center for Advancing Translational Sciences (NCATS), 2007)
